# Test results published in the supplement of paper PMC4840960.
# Counter-ions that a name gives are not always drawn. ± gives the standard deviation of the averaged measurements.
# Test system: E18 rat cortical neuron-glia co-culture
# Assay: fiber score / MBP score (myelination specific beyond OL differentiation) (ratio); higher = more myelination-specific MBP alignment
# Details: 5 µM; treatment time: 8 days (DIV5-DIV13)
# Outline: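 The measure is the ratio of fiber score to MBP score, where fiber score is continuous MBP fiber length per Olig2+ nucleus and MBP score is thresholded MBP area × intensity per Olig2+ nucleus. Primary E18 rat cortical co-cultures received library compounds at 1 or 5 µM in myelination medium from DIV5 to DIV13, then were fixed in 4 % paraformaldehyde and stained for MBP, Olig2 and DAPI before analysis of four 10X fields per well in duplicate wells.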
row,SMILES,fiber score / MBP score
1,CCC(=O)NS(=O)(=O)c1ccc(-c2c(-c3ccccc3)noc2C)cc1 [Parecoxib],1.01
2,CC(=O)S[C@@H]1CC2=CC(=O)CC[C@]2(C)[C@H]2CC[C@@]3(C)[C@@H](CC[C@@]34CCC(=O)O4)[C@H]12 [Spironolactone],1.22
3,O=C1[C@H](CC[C@H](O)c2ccc(F)cc2)[C@@H](c2ccc(O)cc2)N1c1ccc(F)cc1 [Ezetimibe],0.648
4,C[C@]12CC[C@@H]3c4ccc(OS(=O)(=O)O)cc4CC[C@H]3[C@@H]1CCC2=O [Estrone sulfate],1.16
5,Oc1ncnc2[nH]ncc12 [Allopurinol],0.903
6,CC(C)(C)NC(=O)[C@H]1CC[C@H]2[C@@H]3CC[C@H]4NC(=O)C=C[C@]4(C)[C@H]3CC[C@]12C [Finasteride],0.898
7,CO[C@H]1/C=C/O[C@@]2(C)Oc3c(C)c(O)c4c(c3C2=O)C2=NC3(CCN(CC(C)C)CC3)NC2=C(NC(=O)/C(C)=C\C=C\[C@H](C)[C@H](O)[C@@H](C)[C@@H](O)[C@@H](C)[C@H](OC(C)=O)[C@@H]1C)C4=O [Rifabutin],0.734 ± 0.12
8,CCCc1cc(=O)[nH]c(=S)[nH]1 [Propylthiouracil],0.854
9,N[C@@H](Cc1cc(I)c(Oc2ccc(O)c(I)c2)c(I)c1)C(=O)O [Triiodothyronine],1.21
10,CCOc1ccc2ccccc2c1C(=O)N[C@@H]1C(=O)N2[C@@H]1SC(C)(C)[C@@H]2C(=O)O [Nafcillin],0.777
11,CC[N+](C)(C)c1cccc(O)c1 [Edrophonium],0.982
12,CN(C)[C@@H]1C(O)=C(C(=O)NCN2CCCC2)C(=O)[C@@]2(O)C(O)=C3C(=O)c4c(O)cccc4[C@@](C)(O)[C@H]3C[C@@H]12 [Rolitetracycline],0.832
13,C[C@H]1O[C@@H](O[C@H]2[C@@H](O)C[C@H](O[C@H]3[C@@H](O)C[C@H](O[C@H]4CC[C@@]5(C)[C@H](CC[C@@H]6[C@@H]5C[C@@H](O)[C@]5(C)[C@@H](C7=CC(=O)OC7)CC[C@]65O)C4)O[C@@H]3C)O[C@@H]2C)C[C@H](O)[C@@H]1O [Digoxin],1.46
14,N[C@@H](C(=O)N[C@@H]1C(=O)N2C(C(=O)O)=C(CSc3c[nH]nn3)CS[C@H]12)c1ccc(O)cc1 [Cefatrizine],0.832
15,CCN(CC)CC#CCOC(=O)C(O)(c1ccccc1)C1CCCCC1 (stereo not drawn) [Oxybutynin],0.547
16,CC(COc1ccccc1)NC(C)C(O)c1ccc(O)cc1 (stereo not drawn) [Isoxsuprine],0.841
17,C=CC1=C(C(=O)O)N2C(=O)[C@@H](NC(=O)/C(=N\OCC(=O)O)c3csc(N)n3)[C@H]2SC1 [Cefixime],1.4

row,SMILES,fiber score / MBP score
1,CC(=O)Nc1ccc(CC(=O)O)cc1 [Actarit],0.778
2,CC(C(=O)O)c1ccc(CC2CCCC2=O)cc1 (stereo not drawn) [loxoprofen],0.875
3,CN(C)CCOC(c1ccc(Cl)cc1)c1ccccn1 (stereo not drawn) [Carbinoxamine],1.23
4,CC(C)n1c(/C=C/C(O)CC(O)CC(=O)O)c(-c2ccc(F)cc2)c2ccccc21 (stereo not drawn) [Fluvastatin],0.319
5,CCOC(=O)[C@@]1(CCCCCCOc2ccc(Cl)cc2)CO1 [Etomoxir],0.645
6,O=C(C1CCCCC1)N1CC(=O)N2CCc3ccccc3C2C1 (stereo not drawn) [Praziquantel],0.947
7,CC(C)[C@H](N)C(=O)OCCOCn1cnc2c(=O)nc(N)[nH]c21 [Valaciclovir],0.774
8,Cc1c(O)c(=O)ccn1C [Deferiprone],0.731
9,OCCOCCN1CCN(C2=Nc3ccccc3Sc3ccccc32)CC1 [Quetiapine hemifumarate],0.327
10,CC(C)/N=c1\cc2n(-c3ccc(Cl)cc3)c3ccccc3nc-2cc1Nc1ccc(Cl)cc1 [Clofazimine],0.962
11,CCS(=O)(=O)CCn1c([N+](=O)[O-])cnc1C [Tinidazole],0.706
12,Cc1ncc([N+](=O)[O-])n1CCO [Metronidazole],0.794
13,CCCNC(=O)NS(=O)(=O)c1ccc(Cl)cc1 [Chlorpropamide],1.05
14,COc1ccc2[nH]c([S+]([O-])Cc3ncc(C)c(OC)c3C)nc2c1 (stereo not drawn) [Omeprazole],0.73
15,NCc1ccc(S(N)(=O)=O)cc1 [Mafenide],0.912
16,CN[C@@H]1[C@H](O)[C@H](NC)[C@H]2O[C@@]3(O)C(=O)C[C@@H](C)O[C@H]3O[C@@H]2[C@H]1O [Spectinomycin],1.03
